Data reported in PubChem BioAssay.

Biological target: Epidermal growth factor receptor (Homo sapiens) (UniProt P00533)
Experiment: EGFR binders on small-molecule microarrays, primary screen, biochemical, small-molecule microarray, 635 nm fluorescence (AID 1104);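 further: score merges 667 nm emission intensity with spot signal to noise over triplicate slides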
Conditions: EGFR binding, higher = more signal

Sequence of Epidermal growth factor receptor (Homo sapiens) (P00533 whole entry, looked up): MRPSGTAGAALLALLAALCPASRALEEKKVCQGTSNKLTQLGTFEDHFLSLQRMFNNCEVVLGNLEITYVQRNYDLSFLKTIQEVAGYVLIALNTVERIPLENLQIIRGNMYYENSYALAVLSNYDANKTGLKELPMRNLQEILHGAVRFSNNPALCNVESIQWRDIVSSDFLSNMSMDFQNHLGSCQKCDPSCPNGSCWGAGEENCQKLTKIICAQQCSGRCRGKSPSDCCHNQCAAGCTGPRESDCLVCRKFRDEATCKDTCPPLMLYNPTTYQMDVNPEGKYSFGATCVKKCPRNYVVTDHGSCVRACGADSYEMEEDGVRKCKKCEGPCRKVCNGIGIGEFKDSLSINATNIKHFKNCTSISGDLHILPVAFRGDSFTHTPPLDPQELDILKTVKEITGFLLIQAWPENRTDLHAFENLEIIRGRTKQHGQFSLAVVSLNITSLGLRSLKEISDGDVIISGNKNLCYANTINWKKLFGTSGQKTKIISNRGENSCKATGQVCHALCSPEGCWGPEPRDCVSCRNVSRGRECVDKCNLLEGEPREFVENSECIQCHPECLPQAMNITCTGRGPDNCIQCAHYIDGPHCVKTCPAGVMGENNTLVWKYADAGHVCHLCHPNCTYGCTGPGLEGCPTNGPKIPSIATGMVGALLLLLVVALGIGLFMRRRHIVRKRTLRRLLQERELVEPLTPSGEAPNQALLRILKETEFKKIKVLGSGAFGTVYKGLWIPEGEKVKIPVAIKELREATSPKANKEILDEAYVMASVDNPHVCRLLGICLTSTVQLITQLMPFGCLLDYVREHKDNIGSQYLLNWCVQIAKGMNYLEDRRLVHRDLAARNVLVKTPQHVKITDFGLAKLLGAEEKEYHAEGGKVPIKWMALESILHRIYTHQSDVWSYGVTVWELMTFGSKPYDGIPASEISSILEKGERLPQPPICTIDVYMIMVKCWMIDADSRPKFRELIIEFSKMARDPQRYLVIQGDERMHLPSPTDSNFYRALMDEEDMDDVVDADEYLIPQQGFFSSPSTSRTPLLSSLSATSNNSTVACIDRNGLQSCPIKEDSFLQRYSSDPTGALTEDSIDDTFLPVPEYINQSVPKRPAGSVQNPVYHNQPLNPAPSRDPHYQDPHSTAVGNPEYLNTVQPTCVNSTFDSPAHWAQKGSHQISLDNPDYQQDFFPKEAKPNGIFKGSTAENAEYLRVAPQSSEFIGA

Q: With `CC(C)(C)OC(=O)CC[C@]1(C(=O)N2CCCCC2)COC(c2ccc(OCCCO)cc2)=N1` as the molecule, how does the composite z-score read?
A: 0.101

Q: How did the composite z-score turn out when `NC(=O)[C@H]1[C@@H]2C(=O)O[C@@H](c3ccccc3)[C@@H](c3ccccc3)N2[C@@H](c2ccc(O)cc2)[C@]12C(=O)Nc1ccc(C#CC3=CCCCC3)cc12` was run?
A: -0.433

Q: For `CN1C(=O)[C@@]2(Cc3ccccc3)N=C(c3ccc(OCCCO)cc3)O[C@H]2c2ccccc21`, which composite z-score is on record?
A: 0.261

Q: For `Cc1nc2cc(Br)ccc2c(=O)n1Cc1cccc(O)c1`, which composite z-score is on record?
A: 0.416

Q: Which composite z-score does the source give for `Cc1ccc(N2C(=O)c3ccccc3[C@](C)(C(=O)NCc3ccccc3)[C@@H]2c2ccc(CO)cc2)nc1` here?
A: -0.219

Q: `CCCNC(=O)[C@@]1(Sc2ccc(C)cc2)CC(=O)N(C2CCCCC2)[C@@H]1c1ccc(CO)cc1I` was tested. Which composite z-score did it give?
A: -0.0215

Q: `COC(=O)[C@@]1(Cc2ccc(F)cc2)[C@H]2c3cc(C(=O)N(C)C)n(Cc4c(CO)[nH]cc(C)c4=O)c3C[C@H]2CN1C(=O)c1ccccc1` was tested. Which composite z-score did it give?
A: 0.0656

Q: Which composite z-score does the source give for `O=C1C2C=CC(C(O)c3ccco3)N(Nc3ccccc3)C2C(=O)N1c1ccccc1` (configuration not stated) here?
A: -0.616

Q: `C=C(COC)C(=O)CC[C@H](OC(C)=O)c1ccc(OCCO)cc1` was tested. Which composite z-score did it give?
A: -0.0056

Q: With `COCCOC(=O)N1C(=O)[C@@]2(c3cc(C#CC4=CCCCC4)ccc31)[C@H](c1ccc(O)cc1)N1[C@H](c3ccccc3)[C@H](c3ccccc3)OC(=O)[C@H]1[C@@H]2C(=O)NC[C@H](O)c1ccccc1` as the molecule, how does the composite z-score read?
A: 0.462

Q: Which composite z-score does the source give for `[N-]=[N+]=NC[C@H](Cc1ccccc1)NC(=O)c1ccccc1` here?
A: 0.0214

Q: For `COC(=O)[C@@]1(Cc2ccc(OC)cc2)[C@H]2c3cc(C(=O)N4CCCC4)n(Cc4ccc(OC(F)(F)F)cc4)c3C[C@H]2CN1C(=O)c1ccccc1`, which composite z-score is on record?
A: -0.0407

Q: With `CCC(CC)C(O)C1C=CC2C(=O)N(c3ccccc3)C(=O)C2N1Nc1ccc([N+](=O)[O-])cc1` (configuration not stated) as the molecule, how does the composite z-score read?
A: 0.102

Q: How did the composite z-score turn out when `COC(=O)C1N=C(c2ccc(OCCCO)cc2)N(c2ccccc2)O1` (configuration not stated) was run?
A: 0.172

Q: `Cc1ccccc1C(O)C1C=CC2C(=O)N(c3ccccc3)C(=O)C2N1Nc1ccc([N+](=O)[O-])cc1` (configuration not stated) was tested. Which composite z-score did it give?
A: 0.217

Q: With `COCC1=C2[C@@H](CCc3ccccc3)OB(O)C[C@@H]2[C@@H]2C(=O)N(C)C(=O)[C@@H]2C1` as the molecule, how does the composite z-score read?
A: 0.3

Q: `O=C1O[C@H](c2ccccc2)[C@H](c2ccccc2)N2[C@H]1[C@@H](C(=O)N1CCCCCCC1)[C@]1(C(=O)Nc3ccc(C#CC4(O)CCCCCC4)cc31)[C@H]2c1ccccc1OCCO` was tested. Which composite z-score did it give?
A: 1.96

Q: Which composite z-score does the source give for `CCOC(=O)C1=CC[C@@H](c2ccccc2)N(S(=O)(=O)c2ccc(C)cc2)[C@H]1c1cccc(OC)c1` here?
A: 0.197

Q: With `COc1cc(C(O)C2C=CC3C(=O)N(Cc4ccccc4)C(=O)C3N2n2cnnc2)cc(OC)c1OC` (configuration not stated) as the molecule, how does the composite z-score read?
A: 0.489

Q: Which composite z-score does the source give for `COc1ccc([Si](C)(C)[C@@H]2[C@@H](CCn3cc([C@H](O)c4ccccc4)nn3)O[C@]3(C(=O)N(c4ccccc4)c4ccccc43)[C@H]2C)cc1` here?
A: -0.302

Q: How did the composite z-score turn out when `COc1cc(NN2C(C(O)c3ccccc3)C=CC3C(=O)N(C)C(=O)C32)cc(OC)c1OC` (configuration not stated) was run?
A: 0.187

Q: `NC(=O)N1C(=O)C2C(C1=O)C1C=C(CCCO)C2C(C2CC2)N1Cc1cccc(OC(F)(F)F)c1` (configuration not stated) was tested. Which composite z-score did it give?
A: -0.595

Q: `O=c1cccc(-c2ccc(F)cc2)o1` was tested. Which composite z-score did it give?
A: 0.444

Q: `CN(C)CCCCCCNC(=O)[C@@H]1C[C@@H]2C(=O)N[C@@H](CCCCN)C(=O)N2[C@@H]1c1ccc(O)cc1` was tested. Which composite z-score did it give?
A: 1.68

Q: With `COCCOC(=O)N1C(=O)[C@@]2(c3cc(C#Cc4ccc(OC)cc4)ccc31)[C@H](C(=O)NC[C@H](O)c1ccccc1)[C@H]1C(=O)O[C@H](c3ccccc3)[C@H](c3ccccc3)N1[C@@H]2c1ccc(OCCO)cc1` as the molecule, how does the composite z-score read?
A: 0.384

Q: Which composite z-score does the source give for `CC(C)C(=C=CC[C@@H](O)c1cccc(OCCO)c1)C[C@@H](O)c1ccccn1` here?
A: -0.604

Q: For `C=C(CCCC)C(=O)CC[C@H](OC(C)=O)c1ccc(OCCO)cc1`, which composite z-score is on record?
A: -0.448

Q: `C=C(CCCC)/C(=C/C[C@H](OC(C)=O)c1ccc(OCCO)cc1)c1cc(C(=O)OC)ccc1OC` was tested. Which composite z-score did it give?
A: -0.616

Q: How did the composite z-score turn out when `COc1cc2c(cc1O)C(c1ccc(CN3CCCC3)cc1)N(C)CC2` (configuration not stated) was run?
A: -0.419

Q: Which composite z-score does the source give for `CC(C)[Si]1(C(C)C)OCc2cc(-c3ccc(-c4ccc(Cl)c(Cl)c4)o3)nc(CCc3ccccc3)c21` here?
A: -0.833

Q: With `[N-]=[N+]=Nc1ccccc1[C@@H]1OC(c2ccc(OCCCO)cc2)=N[C@]1(Cc1ccccc1)C(=O)NCc1ccccc1` as the molecule, how does the composite z-score read?
A: 0.0762

Q: For `C=C(C)[C@@H]1CC=C(C(O)C2C=CC3C(=O)N(c4ccccc4)C(=O)C3N2Nc2ccc(C#N)cc2)CC1` (some centres not stated), which composite z-score is on record?
A: 0.628
